This is part of a sample that, as a whole, favours compounds with a hit. Of some 83,000 tested, about 20% had one in any assay.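 Values shown are percent growth following 48 h exposure of cells in 96-well plates to a single concentration of compound; below 10 was considered active.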 Values without a mark were called inactive. Active and inactive are the calls of the source.

The assay concerns UO-31 renal. The assay is described as follows: NCI-60 one-dose screen, 48 h (100 = growth as untreated, 0 = no growth, -100 = all killed). The following applies: 10 µM unless noted.
As to `COc1cc(-c2nnc(SCc3ccc(O)c4ncccc34)n2-c2ccccc2)cc(OC)c1OC`, the growth is -30.2% (active).

On to `CN1c2ccccc2Sc2cc(C=C(C#N)C#N)ccc21`, for which the growth was 95.6%.

Regarding `CC(=O)N(C)C1CCc2c(sc(NC(=O)c3ccc(C(C)(C)C)cc3)c2C(N)=O)C1` (configuration not stated), the growth was 89%.

Regarding `COc1cc(/C=N/NC(=O)c2cn(C3CC3)c3c(OC)c(N4CC5CCCNC5C4)c(F)cc3c2=O)ccc1O` (configuration not stated), the growth was 81.1%.

As to `CC1(C)[C@@H](O)CC[C@]2(C)[C@H]3CC[C@@H]4[C@H]5[C@H](C(=O)/C=C\c6ccc([N+](=O)[O-])cc6)CC[C@]5(O)CC[C@@]4(C)[C@]3(C)CC[C@@H]12`, the growth is 55.2%.

In the case of `CCCCCc1ccc(S(=O)(=O)Nc2cccc(-c3csc(NC(=O)CN4CCN(C)CC4)n3)c2)cc1`, the growth was 75%.

As to `O=S(=O)(NCCNc1nccc(-n2cnc3ccccc32)n1)c1ccc(Br)cc1`, the growth was 79.8%.

As to `COc1ccccc1-n1cc(C#N)c(N)c1C(=O)c1ccc(Br)cc1`, the growth is 73%.

With `COc1cc2oc(-c3cccc(C(=O)N[C@@H](CC(C)C)C(=O)OC(C)(C)C)c3)cc(=O)c2c(OC)c1OC`, the growth is 39.6%.

`CC1(C)CC[C@]23CC[C@]4(C)[C@H](CC[C@@H]5[C@@]6(C)CCCN(CO)C(C)(C)[C@@H]6CC[C@]54C)[C@H]2[C@H]1OC3`: the growth was 76.7%.

`CCOC(=O)c1c(NC(=O)c2ccccc2C(F)(F)F)sc2c1CCC(=O)C2`: the growth is -1.08% (active).

Regarding `COc1ccc(N2C(=O)c3cc(Cl)ccc3NC2SCc2ccccc2)cc1` (configuration not stated), the growth was 63.8%.

Source of the values: PubChem BioAssay (NCI).
